According to PubChem BioAssay (EPA / NIEHS):
Calls of active or inactive are those of the source. The calls were made as follows: active = hit-call score of the fitted dose curve at least 0.9, where 1 is the maximum; inactive = score below 0.9.

What was measured:
[1] = read-out: Interleukin-8 (IL8), CXCL8 (gene 3576); assay: BSK_CASM3C_IL8: BioMAP Diversity Plus: CASM3C Assay for Interleukin-8 (IL8) Biomarker Activity (AID 2283042); settings: primary human coronary artery smooth muscle cells; actives raise or lower the signal;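 also: IL-8 protein level quantified by ELISA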
[2] = read-out: Human Leukocyte Antigen - DR isotype (HLADR), HLA-DRA (gene 3122); assay: BSK_CASM3C_HLADR: BioMAP Diversity Plus: CASM3C Assay for Human Leukocyte Antigen - DR isotype (HLADR) Biomarker Activity (AID 2283043); settings: primary human coronary artery smooth muscle cells; actives raise or lower the signal;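 also: cell-surface HLA-DR protein level quantified by ELISA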
[3] = read-out: Macrophage colony-stimulating factor (MCSF), CSF1 (gene 1435); assay: BSK_CASM3C_MCSF: BioMAP Diversity Plus: CASM3C Assay for Macrophage colony-stimulating factor (MCSF) Biomarker Activity (AID 2283044); settings: primary human coronary artery smooth muscle cells; actives raise or lower the signal;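 also: M-CSF protein amount quantified by ELISA after 24 h exposure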
[4] = read-out: Low-density lipoprotein receptor (LDLR), LDLR (gene 3949); assay: BSK_CASM3C_LDLR: BioMAP Diversity Plus: CASM3C Assay for Low-density lipoprotein receptor (LDLR) Biomarker Activity (AID 2283045); settings: primary human coronary artery smooth muscle cells; actives raise or lower the signal;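 also: LDLR protein level on the cell surface quantified by ELISA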
[5] = read-out: Monocyte Chemoattractant Protein-1 (MCP1), CCL2 (gene 6347); assay: BSK_CASM3C_MCP1: BioMAP Diversity Plus: CASM3C Assay for Monocyte Chemoattractant Protein-1 (MCP1) Biomarker Activity (AID 2283046); settings: primary human coronary artery smooth muscle cells; actives raise or lower the signal;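 also: MCP-1 level quantified by ELISA 24 h after dosing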
[6] = BSK_CASM3C_Proliferation: Cell Proliferation Assessment in the BioMAP Diversity Plus: CASM3C Assay (AID 2283047); settings: primary human coronary artery smooth muscle cells;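 also: sulforhodamine B total protein stain as relative cell number at 560 nm; sub-confluent cells exposed 48 h before staining; fitted both ways against DMSO so gain or loss of cell number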
[7] = read-out: Monokine induced gamma interferon (MIG), CXCL9 (gene 4283); assay: BSK_CASM3C_MIG: BioMAP Diversity Plus: CASM3C Assay for Monokine induced gamma interferon (MIG) Biomarker Activity (AID 2283048); settings: primary human coronary artery smooth muscle cells; actives raise or lower the signal;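 also: MIG protein level measured by ELISA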
[8] = read-out: serum amyloid A (SAA), SAA1 (gene 6288); assay: BSK_CASM3C_SAA: BioMAP Diversity Plus: CASM3C Assay for serum amyloid A (SAA) Biomarker Activity (AID 2283049); settings: primary human coronary artery smooth muscle cells; actives raise or lower the signal;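 also: SAA protein level quantified by ELISA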
[9] = BSK_CASM3C_SRB: Viability Assessment in the BioMAP Diversity Plus: CASM3C Assay (AID 2283050); settings: primary human coronary artery smooth muscle cells;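 also: total protein by SRB staining as cytotoxicity measure in parallel cultures; cells exposed to compound for 24 h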
[10] = read-out: Thrombomodulin, THBD (gene 7056); assay: BSK_CASM3C_Thrombomodulin: BioMAP Diversity Plus: CASM3C Assay for Thrombomodulin Biomarker Activity (AID 2283051); settings: primary human coronary artery smooth muscle cells; actives raise or lower the signal;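 also: thrombomodulin protein level measured by ELISA 24 h after dosing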
[11] = read-out: Tissue Factor, F3 (gene 2152); assay: BSK_CASM3C_TissueFactor: BioMAP Diversity Plus: CASM3C Assay for Tissue Factor Biomarker Activity (AID 2283052); settings: primary human coronary artery smooth muscle cells; actives raise or lower the signal;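 also: cell surface tissue factor protein level read by ELISA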
[12] = read-out: Interferon-gamma inducible Protein 10 (IP10), CXCL10 (gene 3627); assay: BSK_hDFCGF_IP10: BioMAP Diversity Plus: hDFCGF Assay for Interferon-gamma inducible Protein 10 (IP10) Biomarker Activity (AID 2283053); settings: primary human foreskin fibroblasts; actives raise or lower the signal
Outline: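 Cells: human dermal foreskin fibroblasts. Exposure: 24 h post-dosing. Detection: IP-10 ELISA, with values expressed against DMSO controls and fitted in both directions.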

[13] = read-out: Urokinase-type plasminogen activator receptor (uPAR), PLAUR (gene 5329); assay: BSK_CASM3C_uPAR: BioMAP Diversity Plus: CASM3C Assay for Urokinase-type plasminogen activator receptor (uPAR) Biomarker Activity (AID 2283054); settings: primary human coronary artery smooth muscle cells; actives raise or lower the signal;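 also: cell-surface uPAR protein level quantified by ELISA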
[14] = read-out: Vascular cell adhesion molecule 1 (VCAM1), VCAM1 (gene 7412); assay: BSK_CASM3C_VCAM1: BioMAP Diversity Plus: CASM3C Assay for Vascular cell adhesion molecule 1 (VCAM1) Biomarker Activity (AID 2283055); settings: primary human coronary artery smooth muscle cells; actives raise or lower the signal;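 also: VCAM-1 protein level quantified by ELISA on the cells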
[15] = read-out: Collagen III, COL3A1 (gene 1281); assay: BSK_hDFCGF_CollagenIII: BioMAP Diversity Plus: hDFCGF Assay for Collagen III Biomarker Activity (AID 2283056); settings: primary human foreskin fibroblasts; actives raise or lower the signal
Outline: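 Cells: human foreskin fibroblasts, primary. Dosing followed by 24 h incubation, then ELISA for collagen III. Both increases and decreases scored relative to DMSO.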

[16] = read-out: Epidermal growth factor receptor (EGFR), EGFR (gene 1956); assay: BSK_hDFCGF_EGFR: BioMAP Diversity Plus: hDFCGF Assay for Epidermal growth factor receptor (EGFR) Biomarker Activity (AID 2283057); settings: primary human foreskin fibroblasts; actives raise or lower the signal
Outline: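 Dosing human primary skin fibroblasts, then measuring surface EGFR by ELISA at 24 h, gives the endpoint; gains and losses relative to DMSO were fitted in both directions.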

[17] = read-out: Interleukin-8 (IL8), CXCL8 (gene 3576); assay: BSK_hDFCGF_IL8: BioMAP Diversity Plus: hDFCGF Assay for Interleukin-8 (IL8) Biomarker Activity (AID 2283058); settings: primary human foreskin fibroblasts; actives raise or lower the signal
Outline: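 IL-8 levels from compound-treated primary human fibroblasts were read by ELISA at 24 h, with DMSO serving as baseline for bidirectional fitting.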

[18] = BSK_hDFCGF_Proliferation: Cell Proliferation Assessment in the BioMAP Diversity Plus: hDFCGF Assay (AID 2283059); settings: primary human foreskin fibroblasts;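 also: curves fitted for both rise and fall of signal versus DMSO baseline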
Outline: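 This proliferation readout used SRB total-protein staining of human foreskin fibroblasts […], normalized to DMSO with bidirectional curve fitting.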

[19] = read-out: Macrophage colony-stimulating factor (MCSF), CSF1 (gene 1435); assay: BSK_hDFCGF_MCSF: BioMAP Diversity Plus: hDFCGF Assay for Macrophage colony-stimulating factor (MCSF) Biomarker Activity (AID 2283060); settings: primary human foreskin fibroblasts; actives raise or lower the signal
Outline: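 M-CSF levels, determined by ELISA, are taken at 24 h after dosing human skin fibroblasts. Responses in either direction are fitted with DMSO serving as the baseline.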

[20] = BSK_hDFCGF_SRB: Viability Assessment in the BioMAP Diversity Plus: hDFCGF Assay (AID 2283061); settings: primary human foreskin fibroblasts;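 also: cells exposed to compound for 24 h before the read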
Outline: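 Cells were dosed with test chemical, cultured 24 h, fixed with 10% TCA, then stained with 0.1% SRB and read at 560 nm. The fibroblasts were human foreskin primary cells, and DMSO served as baseline.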

Measured: AC50

CCCCOCCOCCOCc1cc2c(cc1CCC)OCO2
active: [13] 20 µM | [15] 20 µM | [18] 31 µM | [19] 12.9 µM | [20] 25.3 µM
inactive: all other assays above

C[C@]12C[C@H](O)[C@H]3[C@@H](CCC4=CC(=O)CC[C@@]43C)[C@@H]1CC[C@@H]2C(=O)CO
active: [1] 0.551 µM | [4] 21.1 µM | [5] 0.573 µM | [6] 0.397 µM | [8] 0.668 µM
not listed: [3] | [19]
inactive: all other assays above

O=C(Nc1ccc([N+](=O)[O-])cc1Cl)c1cc(Cl)ccc1O
inactive: [3] | [4] | [5] | [11] | [14] | [17]
active: [1] 2.27 µM | [2] 0.899 µM | [6] 1.03 µM | [7] 0.764 µM | [8] 1.56 µM | [9] 0.826 µM | [10] 0.643 µM | [12] 0.148 µM | [13] 0.148 µM | [15] 0.148 µM | [18] 0.148 µM | [19] 0.912 µM | [20] 0.063 µM

O=C(O)c1ccccc1
inactive: all assays above

O=C(c1ccc(O)cc1O)c1ccc(O)cc1O
inactive: all assays above

COC(=O)c1ccc(CNS(C)(=O)=O)cc1S(=O)(=O)NC(=O)Nc1nc(OC)cc(OC)n1
inactive: all assays above

CCSC(=O)N(CC(C)C)CC(C)C
active: [16] 5.32 µM
inactive: all other assays above

COC(=O)c1ccccc1C(=O)O
active: [12] 31.5 µM
inactive: all other assays above

CCOC(=O)C(C)Oc1ccc(Oc2cnc3cc(Cl)ccc3n2)cc1 (stereo not given)
active: [18] 30.6 µM
not listed: [14]
inactive: all other assays above

CC(=O)S[C@@H]1CC2=CC(=O)CC[C@]2(C)[C@H]2CC[C@@]3(C)[C@@H](CC[C@@]34CCC(=O)O4)[C@H]12
active: [1] 23.6 µM | [2] 27.3 µM | [5] 20 µM | [6] 31.4 µM | [12] 29.9 µM | [14] 16.8 µM | [17] 30.6 µM | [18] 20 µM | [19] 10.6 µM | [20] 26.7 µM
inactive: [3] | [4] | [7] | [8] | [9] | [10] | [11] | [13] | [15] | [16]

OB(O)O
inactive: all assays above

CC(C)CCCCCCc1ccc(O)cc1
active: [1] 36.2 µM | [2] 28.8 µM | [3] 31.2 µM | [5] 34.3 µM | [6] 15 µM | [7] 35.8 µM | [8] 30.9 µM | [9] 32.6 µM | [10] 4.65 µM | [11] 26.9 µM | [12] 9.75 µM | [13] 31.8 µM | [14] 33.8 µM | [15] 9.95 µM | [16] 12.2 µM | [17] 11.7 µM | [18] 7.24 µM | [19] 8.61 µM | [20] 10.2 µM
